Test results published in PubChem BioAssay (NCI).
This is part of a sample that, as a whole, favours compounds with a hit. Of some 79,000 tested, about 15% had one in any assay. Rule as the data show it: active = growth inhibition above about 70%; inactive = the rest.

Legend:
[1] = NCI Yeast Anticancer Drug Screen. Data for the rad52 strain (AID 147);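 also: 0% = growth of vehicle-treated control cultures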; settings: S. cerevisiae rad52 mutant growth inhibition, hits give high values
In short: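 Here a repair-compromised yeast strain receives each compound; its growth is then quantified and normalised to vehicle-only controls.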

[2] = NCI Yeast Anticancer Drug Screen. Data for the wt1 strain (AID 149);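 also: 0% = growth of vehicle-treated wt1 cultures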; settings: S. cerevisiae wt1 strain (SPY 50644) growth inhibition, hits give high values
In short: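 wt1 strain grown with compound or vehicle; inhibition taken from the growth difference.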

[3] = NCI Yeast Anticancer Drug Screen. Data for the rad50EPP+ strain (AID 151);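 also: 0% = growth of vehicle-treated control cultures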; settings: S. cerevisiae rad50 mutant strain, hits give high values
In short: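 Read-out is yeast growth inhibition relative to vehicle; cells used were the rad50EPP+ strain.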

[4] = NCI Yeast Anticancer Drug Screen. Data for the mgt1 strain (AID 153); settings: S. cerevisiae mgt1 mutant growth inhibition, hits give high values
In short: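 Measured: inhibition of mgt1 yeast growth by compound, normalized to vehicle-treated cultures.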

[5] = NCI Yeast Anticancer Drug Screen. Data for the rad50 strain (AID 155);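 also: 0% = growth of vehicle-only cultures of the same strain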; settings: S. cerevisiae rad50 strain growth inhibition, hits give high values
In short: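 DNA repair mutant yeast, compound exposure, growth read-out; inhibition is taken relative to vehicle.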

[6] = NCI Yeast Anticancer Drug Screen. Data for the mec2-1 strain (AID 157); settings: S. cerevisiae mec2-1 strain, hits give high values
In short: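 Using mec2-1 yeast: add compound, measure growth, express inhibition versus vehicle-treated cultures.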

[7] = NCI Yeast Anticancer Drug Screen. Data for the rad14 strain (AID 159);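 also: 0% = growth of vehicle-treated control cultures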; settings: S. cerevisiae rad14 strain growth inhibition, hits give high values
In short: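 DNA repair-defective yeast, compound-exposed; % growth inhibition derived by comparison with vehicle-treated controls.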

[8] = at 5.0 µM (retest, dose inferred, filed as 0.5)
[9] = at 50.0 µM (retest, dose inferred, filed as 5.0)

Measured: growth inhibition

CCOC(=N)c1ccc(O)c(OC)c1
inactive: [1]; at 1.2 µM -1% | [1]; at 3.7 µM 0% | [1]; at 11.0 µM 0% | [1]; at 33.0 µM 0% | [1]; at 100.0 µM -2% | [2]; at 1.2 µM -3% | [2]; at 3.7 µM -2% | [2]; at 11.0 µM -3% | [2]; at 33.0 µM -1% | [2]; at 100.0 µM -3% | [3]; at 1.2 µM -3% | [3]; at 3.7 µM -4% | [3]; at 11.0 µM -6% | [3]; at 33.0 µM -3% | [3]; at 100.0 µM 1% | [4]; at 1.2 µM -2% | [4]; at 3.7 µM -1% | [4]; at 11.0 µM -2% | [4]; at 33.0 µM -2% | [4]; at 100.0 µM -2% | [5]; at 1.2 µM -1% | [5]; at 3.7 µM 16% | [5]; [8] -2% | [5]; at 11.0 µM 11% | [5]; at 33.0 µM -1% | [5]; [9] -4% | [5]; at 50.0 µM 2% | [5]; at 100.0 µM 2% | [6]; at 1.2 µM 0% | [6]; at 3.7 µM 2% | [6]; [8] -42% | [6]; at 11.0 µM 2% | [6]; at 33.0 µM 3% | [6]; [9] -3% | [6]; at 50.0 µM -9% | [6]; at 100.0 µM 2% | [7]; at 1.2 µM -2% | [7]; at 3.7 µM -6% | [7]; at 11.0 µM -19% | [7]; at 33.0 µM -4% | [7]; at 100.0 µM -1%
